Screening results (PubChem BioAssay)
Most compounds without a hit are left out; they make up all but 3.3% or so of the library.
Wnt bcat act: activates Wnt/beta-catenin signaling in a reporter cell assay. activator, plate reader. activation, % at 9.35 µM. 300,000 tested, 1.2% active. AID 743398; in the data active = activation above about 30%, passing the limit was not always enough; inconclusive = no clear call, values can overlap the other calls;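 note: 0% = neutral control wells and 100% = positive control wells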
esBAF inh: blocks esBAF chromatin remodeling in mouse ES cells. Bmi1-luciferase knock-in reporter, 24 h; 100% = twice the neutral-well signal. reporter increase, % at 12.5 µM. 350,000 tested, 2% active. AID 602393; in the data active = activation above about 40%; inconclusive = no clear call, values can overlap the other calls;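 note: 0% = median of the plate's neutral control wells and 100% = double that signal; a rise in the Bmi1 reporter signal indicates esBAF inhibition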
MITF TRPM1 HTS: activators of MITF-driven TRPM1 promoter activity in SK-MEL-5 cells. AID 588334. activation, % at 12.5 µM. SK-MEL-5 TRPM1-promoter luciferase, 24 h; % of positive control, neutral wells = 0. 300,000 tested, 0.75% active;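 active = mean activation of at least 80% with every replicate also reaching 80%; inconclusive = mean reaches 80% but some replicate falls short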;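 note: 0% = neutral control wells and 100% = parthenolide positive control wells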
Statin myotox sup: suppressors of simvastatin-induced myotoxicity in C2C12 myotubes; ATP luminescence, 48 h; scaled: DMSO 0, geranylgeraniol control 100; rescue of ATP level, % at 7.49 µM; 330,000 tested, 0.78% active;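 active = mean ATP rescue above about 67%, or every replicate alone reaching that limit, limit read from the data, passing the limit was not always enough; inconclusive = no clear call, values can overlap the other calls; inactive = mean under the limit and some replicate under it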;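 note: myotubes were challenged with 10 µM simvastatin during compound exposure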
GAA850 FXN act: activators of GAA850 frataxin (FXN) promoter. HEK293 lucGAA850 FXN promoter luciferase reporter, 24 h; percent of 10 µM SAHA response. activation, % at 6 µM. 360,000 tested, 0.56% active. AID 540364;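 active = activation above the average of all compounds screened plus 3 SD, cutoff fixed separately per campaign, cut at about 7.5% in these data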;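 note: 0% = DMSO wells and 100% = 10 µM SAHA wells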
* hit, by the source's call.

Screening COc1ccc(C(CC(=O)Nc2nccs2)n2cccc2)cc1 (stereo not given) returned esBAF inh 61*, MITF TRPM1 HTS 55, Statin myotox sup 20 and GAA850 FXN act 4.
Screening COc1ccc(CN(C)C[C@@H]2OCCCC[C@H](C)Oc3ccc(NS(=O)(=O)c4ccc(F)cc4)cc3C(=O)N([C@H](C)CO)C[C@@H]2C)cc1 returned esBAF inh 1.
Screening O=c1c2ccccc2oc2ccc(NCCCN3CCOCC3)cc12 returned Wnt bcat act 26, esBAF inh -6, MITF TRPM1 HTS 137*, Statin myotox sup 1 and GAA850 FXN act 6.
Screening Cc1ccc(-c2noc(CSc3ccccc3)n2)cc1 returned Wnt bcat act 52*, esBAF inh 0, MITF TRPM1 HTS 102*, Statin myotox sup 6 and GAA850 FXN act 4.
For CC(=O)N1CCc2c(sc(NC(=O)c3ccc([N+](=O)[O-])o3)c2C#N)C1 the results were Wnt bcat act 67*, MITF TRPM1 HTS -93 and GAA850 FXN act 2.
For O=C(CCl)N1c2ccccc2Oc2ccc3ccccc3c21 the results were Wnt bcat act 8, esBAF inh 50*, MITF TRPM1 HTS -87, Statin myotox sup -11 and GAA850 FXN act 5.
CCCCn1c(C(C)NC(=O)c2cccs2)nc2ccccc21 (stereo not given) was read as Wnt bcat act -3, esBAF inh -4, MITF TRPM1 HTS -7, Statin myotox sup 135* and GAA850 FXN act -2.
`Cc1cc(Cl)c(S(=O)(=O)NCc2ccncc2)cc1OCC(N)=O` gave Wnt bcat act -4, esBAF inh 2, MITF TRPM1 HTS 0, Statin myotox sup 129* and GAA850 FXN act -1.
CC1CCCC(C)N1C(=O)c1cc(-c2ccc(Cl)c(Cl)c2)on1 (stereo not given) was read as esBAF inh 80*, MITF TRPM1 HTS 97*, Statin myotox sup -1 and GAA850 FXN act 7.
Screening O=C1OC(/C(=C\Nc2ccc(F)cc2F)[N+](=O)[O-])c2ccccc21 (stereo not given) returned Wnt bcat act -1, MITF TRPM1 HTS 0 and GAA850 FXN act 4.
For CNC(=O)C[C@H]1CC[C@H]2[C@@H](COc3ccc(NC(=O)Nc4ccccc4OC)cc3C(=O)N2C)O1 the results were esBAF inh -1 and Statin myotox sup 30.
`O=C(NCc1nnc(SCC(=O)N2CCCc3ccccc32)o1)c1c(F)cccc1Cl` gave Wnt bcat act 50*, esBAF inh 0, MITF TRPM1 HTS -2, Statin myotox sup 10 and GAA850 FXN act 0.
c1ccc(C(Cc2nc(-c3ccccn3)no2)c2ccccc2)cc1 was read as esBAF inh 29, MITF TRPM1 HTS 40, Statin myotox sup 33 and GAA850 FXN act 1.
O=C(c1ccccc1)c1nn(-c2ccccc2)c(=O)cc1C(F)(F)F was read as Wnt bcat act 0, esBAF inh -4, Statin myotox sup 19 and GAA850 FXN act 2.
For CC(C)c1ccc(C(=O)NC2=NCCS2)cc1 the results were Wnt bcat act 45*, esBAF inh -7, MITF TRPM1 HTS 44, Statin myotox sup 3 and GAA850 FXN act -1.
Screening O=C(Nc1ccccc1)c1ccc(-c2ccccc2Cl)o1 returned Wnt bcat act 29, esBAF inh 53*, MITF TRPM1 HTS 89*, Statin myotox sup -14 and GAA850 FXN act 5.
Screening Clc1ccc(-c2nnc(-c3ccc(Br)o3)o2)c(Cl)c1 returned esBAF inh 38, MITF TRPM1 HTS 126*, Statin myotox sup 22 and GAA850 FXN act 1.
For COC(=O)CCN(C(=O)c1cccc([N+](=O)[O-])c1)c1ccccn1 the results were Wnt bcat act -1, MITF TRPM1 HTS -2 and GAA850 FXN act 2.
`O=C(Nc1ccc(Br)cc1)C1CCCN1S(=O)(=O)c1cccs1` (stereo not given) gave esBAF inh 7, MITF TRPM1 HTS -4, Statin myotox sup 139* and GAA850 FXN act 2.
`CCC(=O)N(C)C[C@@H]1Oc2cc(-c3ccccc3)ccc2S(=O)(=O)N([C@@H](C)CO)C[C@@H]1C` gave esBAF inh -22 and Statin myotox sup 2.
For O=C(CSc1ncccn1)NC(=O)NCc1ccco1 the results were Wnt bcat act 36*, esBAF inh -6, MITF TRPM1 HTS -12, Statin myotox sup -10 and GAA850 FXN act 1.
